From PubChem
Lassa entry – Lassa virus entry inhibition | Lassa virus pseudotyped entry inhibition, cell-based qHTS | Potency, µM (highest dose often 49.2 µM), for the others: top-dose activity change, negative = inhibition, most hits filed as inhibitors | actives 4.1% (n = 18,000) | AID 720533
MARV entry inh – blocks Marburg virus binding or cell entry; Potency, µM (titrated, usually from 49.2 µM), inactives show top-dose activity change, negative = inhibition, actives largely listed as inhibitors; actives 6.5% (n = 18,000); Marburg virus pseudotype entry/binding inhibition, cell-based; AID 720532
* = called active by the depositor; ? = inconclusive; . = no result given; ! = a repeat was not active; [ ] = remark or other dose. Compounds with a hit are over-represented: about 8% of the library has one in this group of screens. Calls come from the whole dose curve; tested in HEK293 cells. % is set by controls: 0 for no effect and ±100 for the full control effect; potency is the fitted concentration of half-maximal effect.

SMILES	Lassa entry	MARV entry inh
COc1cc2c(Nc3ccc(NC(=O)c4ccccc4)cc3)ncnc2cc1OCCCN1CCOCC1	10.0%	?
c1cnn2ncc(-c3ccnc(Nc4ccc5c(c4)OCCO5)n3)c2c1	.	2.81µM*
CCn1c(-c2nonc2N)nc2c(C#CC(C)(C)O)ncc(OCC3CCCN3)c21 (stereo unspecified)	.	1.25µM*
O=c1nc2ccccc2c2n1C[C@H](CN1CCN(c3ccccc3)CC1)N2	-0.6%	0.4%
C=CCN1CC[C@]23CCCC[C@H]2[C@H]1Cc1ccc(O)cc13	?	28.2µM*
COc1ccccc1N1CCN(C[C@@H](C(=O)NC(C)(C)C)c2ccccc2)CC1	-16.4%	-29.9%
CN1CCC(Nc2ncc3ncnc(Nc4ccc(F)c(Cl)c4)c3n2)CC1	-10.1%	10µM*
Fc1ccc(-c2nn3ncccc3c2-c2ccnc(Nc3ccc4c(c3)OCCO4)n2)cc1	?	0.888µM*
COc1cccc([C@@H]2Oc3ccc(Br)cc3C(=O)[C@H]2OC(=O)NS(=O)(=O)c2ccc(C)cc2)c1	57.7%	32.2%
CC[C@@H](C)[C@H]1O[C@]2(CC[C@@H]1C)C[C@@H]1C[C@H](C/C=C(/C)[C@H](O[C@@H]3C[C@H](OC)[C@H](O[C@@H]4C[C@H](OC)[C@@H](O)[C@H](C)O4)[C@H](C)O3)[C@@H](C)/C=C\C=C3CO[C@@H]4[C@H](O)C(C)=C[C@@H](C(=O)O1)[C@]34O)O2 (tested in a mixture with another compound)	?	-4.2%
CC[C@H](C)[C@H](NC(=O)[C@H](CCCN=C(N)N)NC(=O)[C@H](CCCN=C(N)N)NC(=O)[C@H](CC(C)C)NC(=O)[C@H](Cc1ccccc1)NC(=O)CNC(=O)CNC(=O)[C@@H](N)Cc1ccc(O)cc1)C(=O)O	-19.2%	11.0%
COc1ccc(OC)c(CN2CCCC(c3nc(C)ncc3-c3ccc(F)cc3)C2)c1 (stereo unspecified)	-21.5%	?
COc1cc(CC(=O)OCC2=C[C@H]3[C@@H]4C(C)(C)[C@]4(OC(C)=O)[C@H](OC(=O)Cc4ccccc4)[C@@H](C)[C@]3(O)[C@@H]3C=C(C)C(=O)[C@@]3(O)C2)ccc1O	12.6µM*	?
CN1CCCC(n2nc(Cc3ccc(Cl)cc3)c3ccccc3c2=O)CC1 (stereo unspecified)	?	7.94µM*
CC/C=C\C[C@H](O)/C=C/C=C\C/C=C\C/C=C\CCCC(=O)O	-14.9%	-15.0%
CN1CCN(CCCN2c3ccccc3Sc3ccccc32)CC1	?	14.1µM*
CC(C)NC[C@@H](O)COc1cccc2ccccc12	-12.9%	?
CN(Cc1ccccc1)Cc1ccccc1	-4.3%	2.3%
CCOC(=O)c1ccc(O)cc1	6.8%	13.0%
Nc1nc(Cl)nc2c1ncn2C1OC(CO)C(O)C1F (stereo unspecified)	2.51µM*	2.82µM*
C[C@@H]1O[C@@H](O[C@H]2C[C@@H](O)[C@]3(CO)[C@H]4[C@H](O)C[C@]5(C)[C@@H](C6=CC(=O)OC6)CC[C@]5(O)[C@@H]4CC[C@]3(O)C2)[C@H](O)[C@H](O)[C@H]1O	0.0316µM*	?
CC(=O)N[C@@H](C(=O)O)C(C)(C)SN=O	-5.8%	35.9%
CC[C@H](C)[C@H](NC(=O)[C@H](CO)NC(=O)[C@H](C)NC(=O)[C@H](C)NC(=O)[C@H](CCC(N)=O)NC(=O)[C@H](CCCCN)NC(=O)[C@H](CCCN=C(N)N)NC(=O)[C@@H](N)CS)C(=O)N[C@@H](CCCCN)C(=O)N[C@H](C(=O)N[C@@H](C)C(=O)N[C@H](C(=O)N[C@@H](CO)C(=O)O)C(C)C)C(C)C	-4.9%	-1.0%
C[C@H](CO)NS(=O)(=O)c1cccc(Cl)c1F	14.1%	18.7%
CC(=O)Nc1ccc(-c2nc3ccc(Cl)cc3[nH]2)cc1	-4.8%	70.6%
SMILES	Lassa entry	MARV entry inh
CCN1C(=O)NC(CCc2ccccc2)C(C(=O)OC)=C1C (stereo unspecified)	-1.5%[8.59 µM]	16.7%[8.59 µM]
CCn1c(-c2nonc2N)nc2cncc(C(=O)N3CCNCC3)c21	-55.2%	5.1%
C=C1C(=O)OC2C1CC/C(C)=C/CCC1(C)OC21 (stereo unspecified)	11.2µM*	?
OCCN1CCN(CCCN2c3ccccc3Sc3ccc(Cl)cc32)CC1	?	2.24µM*
C=CCc1ccc(O)c(-c2cc(CC=C)ccc2O)c1	-14.4%	8.9%
CSc1ccc(/C=C2/C(C)=C(CC(=O)O)c3cc(F)ccc32)cc1	-15.1%	5.7%
COc1cc2c(cc1OC)C(C)NCC2 (stereo unspecified)	-8.0%	0.7%
CCCCC[C@H](O)/C=C/C=C\C=C\[C@@H](O)C/C=C\CCCC(=O)O	-9.7%	-9.5%
CN1C[C@H](CNC(=O)OCc2ccccc2)C[C@H]2c3cccc4c3c(cn4C)C[C@@H]21	?	10µM*
